Reference: PubChem BioAssay AID818 (SRMLSC, 2007)
The campaign covered roughly 140,000 compounds. About 2,100 (1.5%) were called active.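 How the source made its calls: active means viability at or under a set limit, the compound median less 4 SD (cut at about 6% in these data); inactive means the rest.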 Only a selection was taken, and actives are over-represented in it overall.

test: primary screen for suppressors of beta-catenin knockout HCT116 cell growth, colon tumor, human (AID 818); details: CellTiter-Glo, 60 h, at 10 µM, active compounds read low;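 further: 0% = Hyamine 1622 control at 20 µM and 100% = untreated cell control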

Row | Structure (SMILES) | viability
1 | Oc1c(Br)cccc1/C=N/Nc1c(F)c(F)c(F)c(F)c1F | 51% (inactive)
2 | COC(=O)[C@@H]1CC[C@H](C)[C@@H](c2ccc(C)cc2)N1C(=O)c1ccc(/C=N/O[C@H](C)c2cn([C@@H]3COC[C@H]3O)nn2)cc1 | 86.4% (inactive)
3 | Cc1cc(NC(=O)/C=C/C(=O)N(c2ccccc2C)C(C(=O)NC2CCCC2)c2ccc(F)cc2)no1 (stereo unspecified) | 5.76% (active)
4 | O=C(c1ccc(S(=O)(=O)c2ccccc2)cc1)N1CCCCCC1 | 93.2% (inactive)
5 | NS(=O)(=O)c1cc(C(=O)NCCOc2ccccc2)c(Cl)cc1Cl | 78.4% (inactive)
6 | O=C(Cc1cccc2ccccc12)NCCC1=CCCCC1 | 85.5% (inactive)
7 | COc1cc2c(cc1OC)C(Nc1ccc(S(N)(=O)=O)cc1)=NC(C)(C)C2 | 101% (inactive)
8 | O=C(Nc1ccc(CSc2ccccc2)cc1)c1ccc(CN2CCOCC2)cc1 | 12.2% (inactive)
9 | CCOc1ccc2nc(Cl)c(C3CC(c4ccccc4)=NN3C(=O)c3cccs3)cc2c1 (stereo unspecified) | 1.68% (active)
10 | Cc1nc2c(C(=O)NCc3cccs3)cnn2c(C)c1Cc1ccc(F)cc1 | 83.5% (inactive)
11 | Cc1ccc(S(=O)(=O)N(Cc2ccc(Cl)cc2)c2ccccc2C(=O)NCc2cccnc2)cc1 | 81.5% (inactive)
12 | Cc1[nH]c(=O)c(C(=O)/C=C/c2ccccc2)c2c1CCCC2 | 2.53% (active)
13 | COc1ccccc1-n1nnnc1S(=O)(=O)Cc1ccc(Cl)cc1 | 2.91% (active)
14 | COc1ccc(C(CC(=O)O)NC(=O)Cc2ccccc2)cc1 (stereo unspecified) | 96.5% (inactive)
15 | Cc1cc(C)c2c3c(sc2n1)C(c1ccccc1)C(C#N)=C(N)O3 (stereo unspecified) | 21.1% (inactive)
16 | Cc1ccc(SCC(=O)c2sc(-c3ccccc3)nc2C)cc1 | 94.5% (inactive)
17 | Cc1nc(N2CCCC2C(=O)O)c2oc3ccccc3c2n1 (stereo unspecified) | 95.6% (inactive)
18 | Fc1ccccc1/C=C1\CCCC2=C1Nc1ncnn1C2c1ccccc1F (stereo unspecified) | 4.91% (active)
19 | CC(C)(C)c1ccc(C(=O)NCCn2c(N)c(C#N)c3nc4ccccc4nc32)cc1 | 66.5% (inactive)
20 | CCN1/C(=C/c2ccc3ccc(C)cc3[n+]2CC)Sc2ccccc21 | 2.41% (active)
21 | O=C(O)C1CC(=O)N(Cc2cccnc2)C1 (stereo unspecified) | 90.7% (inactive)
22 | COc1ccc(OC(C)C(=O)NCCc2nc3ccccc3[nH]2)cc1 (stereo unspecified) | 99.8% (inactive)
23 | O=C(/C=C/c1ccc(Cl)cc1Cl)c1cccnc1 | 0.88% (active)

Row | Structure (SMILES) | viability
24 | O=c1[nH]n(-c2cccc(Cl)c2)c2ncccc12 | 85.9% (inactive)
25 | COc1cccc(/C=N/NC(=O)c2cccc([N+](=O)[O-])c2)c1OS(=O)(=O)c1ccc(C)cc1 | 80.7% (inactive)
26 | C[C@@H](O)c1nc2ccccc2n1N | 96% (inactive)
27 | CCc1cccc(C)c1NC(=O)COC(=O)Cc1ccsc1 | 80.8% (inactive)
28 | Cc1ccnc(NS(=O)(=O)c2ccc(NC(=O)c3ccc(S(=O)(=O)N4CCOCC4)cc3)cc2)n1 | 97% (inactive)
29 | CCOc1ccc(NC(=O)CN2CCN(CC(=O)Nc3ccc(OC)cc3)CC2)cc1 | 85.4% (inactive)
30 | Cc1ccccc1OC/C(O)=C(\C#N)c1nc2ccccc2[nH]1 | 78.6% (inactive)
31 | CC(=O)Nc1ccc(S(=O)(=O)NCC(=O)OCc2cc(=O)oc3ccc4ccccc4c23)cc1 | 83.8% (inactive)
32 | O=C(Cn1nnc(-c2ccccc2)n1)N/N=C/c1ccc(-c2ccc(Cl)cc2)o1 | 80.7% (inactive)
33 | O=C(NN1C(=O)C2C3C=CC(C3)C2C1=O)c1ccco1 (stereo unspecified) | 93.7% (inactive)
34 | CCCCCC(=O)Nc1ccc(S(=O)(=O)Nc2ccc(Cl)nn2)cc1 | 102% (inactive)
35 | CC(Nc1nc(N2CCCC2)nc2ccccc12)c1ccccc1 (stereo unspecified) | 1.19% (active)
36 | CC(=O)c1c(O)cc2n(c1=O)-c1ccc(Cl)cc1C2(C)C | 91.5% (inactive)
37 | CCN(CC)S(=O)(=O)c1cccc(C(=O)Nc2ccccc2)c1 | 80.8% (inactive)
38 | CC1=CC(C)(C)Nc2ccc(OC(=O)C(Cc3ccccc3)N3C(=O)C4CCCCC4C3=O)cc21 (stereo unspecified) | 44.7% (inactive)
39 | CCOc1ccc(C(=O)Nc2cccc(SC)c2)cc1 | 86.8% (inactive)
40 | COC(=O)c1c(NC(=O)CN2CCN(S(=O)(=O)c3ccccc3[N+](=O)[O-])CC2)sc2c1CCC(C)C2 (stereo unspecified) | 90.5% (inactive)
41 | Cc1ccc(-c2csc(NC(=O)c3cccs3)n2)cc1 | 95.5% (inactive)
42 | COc1ccc(/C=C(/CC(=O)Nc2ccc(C)cc2)c2nc3ccccc3s2)cc1 | 73% (inactive)
43 | S=c1[nH]nc(-c2cccnc2)n1/N=C/C(Cl)=C\c1ccccc1 | 10.2% (inactive)
44 | Cc1cc(C(=O)NNC(=S)NC(C)c2ccccc2)cs1 (stereo unspecified) | 88.5% (inactive)
45 | N#Cc1cccc(NC(=O)COC(=O)c2ccccc2C(=O)c2ccc(Cl)c([N+](=O)[O-])c2)c1 | 3.2% (active)
46 | COc1cc(OC)nc(N/N=C(\c2ccccc2)c2ccncc2)n1 | 63.6% (inactive)

Row | Structure (SMILES) | viability
47 | CC(C)OCCCNc1ncnc2c1[nH]c1ccc(F)cc12 | 9.7% (inactive)
48 | COc1ccc2nc(Nc3nc4cc5c(cc4s3)OCCO5)sc2c1 | 90.5% (inactive)
49 | O=C(CSc1nc2ccccc2[nH]1)c1cccs1 | 78.2% (inactive)
50 | O=C(O)C1CC=C(Cl)CC1C(=O)NCc1ccccc1 (stereo unspecified) | 90% (inactive)
51 | COc1cc(NC(=O)Nc2ccc(C)cc2)cc([N+](=O)[O-])c1 | 86.1% (inactive)
52 | CSc1ccc(/C=N/NC(=O)c2cccc(Cl)c2)cc1 | 84.1% (inactive)
53 | CCc1nccn1S(=O)(=O)c1cccc([N+](=O)[O-])c1 | 96.5% (inactive)
54 | Cc1ccc(-n2c(SCC(=O)N/N=C/C=C/c3ccccc3[N+](=O)[O-])nc3ccccc3c2=O)cc1 | 83.5% (inactive)
55 | COc1ccc(CC(=O)Nc2ccc(C(=O)NC(C)(C)C)cc2)cc1 | 84.5% (inactive)
56 | O=[N+]([O-])c1ccc(N/N=C2/CCCCC2c2ccccn2)c([N+](=O)[O-])c1 (stereo unspecified) | 79.6% (inactive)
57 | S=C(NCc1ccc(Cl)cc1)NC1CCCCC1 | 66% (inactive)
58 | O=C(O)c1ccccc1-c1ccccc1C(=O)Nc1cccc2ccccc12 | 90.2% (inactive)
59 | CC(C)C(=O)Nc1cccc(NC(=O)c2ccc([N+](=O)[O-])cc2Cl)c1 | 96% (inactive)
60 | Cc1cc2oc(=O)cc(CN3CCN(S(=O)(=O)c4cccs4)CC3)c2cc1C(C)C | 76.9% (inactive)
61 | CCOc1ccc2nc(NC(=O)c3cc([N+](=O)[O-])ccc3N3CCOCC3)sc2c1 | 39.5% (inactive)
62 | Cc1ccc2c(c1)C(c1ccccc1)N(C(=O)c1ccc(S(=O)(=O)N3CCOCC3)cc1)CC(=O)N2 (stereo unspecified) | 94.9% (inactive)
63 | Cc1ccc(-n2[nH]c(C)c(/C=N/NC(=O)c3cccc([N+](=O)[O-])c3)c2=O)cc1C | 3.51% (active)
64 | Fc1ccc2[nH]c3c(N4CCSCC4)ncnc3c2c1 | 5.04% (active)
65 | C/C(O)=C\c1nc(=O)c2c(C)cc(C)nc2n1-c1ccccc1 | 2.41% (active)
66 | C=CCn1c(SCc2ccc(Cl)c(Cl)c2)nnc1C(CO)NC(=O)c1ccc(OC)cc1 (stereo unspecified) | 90.7% (inactive)
67 | CC(C)(C)SCCNC(=O)c1cccc([N+](=O)[O-])c1 | 97.8% (inactive)
68 | CCCCOc1ccc(C(=O)NCc2ccncc2)cc1 | 70.7% (inactive)
69 | Cc1ccc(NC(=O)CN(C)Cc2ccc(F)cc2)c([N+](=O)[O-])c1 | 91.3% (inactive)

Row | Structure (SMILES) | viability
70 | FC(F)(F)c1cccc(NC(=S)Nc2cccc(Cl)c2)c1 | 5.77% (active)
71 | COc1cccc2sc(NNC(=O)c3nc4ccccc4s3)nc12 | 14.9% (inactive)
72 | CCc1nnc(NC(=O)/C=C/c2ccc(C)o2)s1 | 97.8% (inactive)
73 | O=[N+]([O-])c1c(NCCO)cc(Sc2nc3ccccc3s2)c2nonc12 | 1.67% (active)
74 | O=C(Nc1cc(C(F)(F)F)ccc1Cl)C(=O)N1CCCCC1 | 99.1% (inactive)
75 | C=CCn1c(SCC(N)=O)nnc1-c1cc2c(s1)CCC(CC)C2 (stereo unspecified) | 91.1% (inactive)
76 | CCC(C(=O)OCC(=O)Nc1ccccc1-c1ccccc1)c1ccccc1 (stereo unspecified) | 92.8% (inactive)
77 | COc1cc2c(cc1O)C(SC)=NC(C)(C)C2 | 2.29% (active)
78 | COc1ccc(NC(=O)/C(Cl)=C(/Cl)S(=O)Cc2ccc(C)cc2)cn1 (stereo unspecified) | 0.98% (active)
79 | CCN(C(=O)COc1cccnc1[N+](=O)[O-])C1CCS(=O)(=O)C1 (stereo unspecified) | 85.6% (inactive)
80 | O=C(NCCOCc1ccc(Cl)cc1)c1ncn[nH]1 | 93% (inactive)
81 | CC1(C)CC(=O)C/C(=N\NC(=O)c2cccs2)C1 | 93% (inactive)
82 | C/C(=N\NC(=O)c1cc2c(s1)CCC(C)C2)c1cccnc1 (stereo unspecified) | 66.6% (inactive)
83 | CC(=O)Nc1ccc(NC(=O)C(C)OC(=O)c2ccccc2C(=O)c2ccc(Cl)c([N+](=O)[O-])c2)cc1 (stereo unspecified) | 8.71% (inactive)
84 | CCCCN(CC)C(=O)c1ccccc1Oc1ccccc1 | 85.8% (inactive)
85 | CCC1C(=O)c2ccccc2N(C)C1=O (stereo unspecified) | 88.1% (inactive)
86 | O=C1CCCC2=C1C(c1ccccc1)n1c(s/c(=C/c3cccc(F)c3)c1=O)=N2 (stereo unspecified) | 83.9% (inactive)
87 | Cn1cc([N+](=O)[O-])c(C(=O)Nc2ccc3c(c2)OCCO3)n1 | 5.15% (active)
88 | CCCCCC(=O)Nc1ccc(C(=O)N/N=C/c2ccc([N+](=O)[O-])cc2)cc1 | 4.26% (active)
89 | COC(=O)c1cc(NC(=O)Cc2ccccc2[N+](=O)[O-])ccc1Cl | 80.7% (inactive)
90 | CC(=O)NS(=O)(=O)c1ccc(NC(=O)C2C3C=CC(C3)C2C(=O)O)cc1 (stereo unspecified) | 98.2% (inactive)
91 | CC(C)[C@H](NC(=O)c1ccc(F)cc1)C(=O)OCC(=O)NC(=O)c1cccn1C | 93.5% (inactive)
